A number with no mark means an inactive call. Records with an inconclusive call do not appear. Activity calls are given as the source filed them. Unless noted, the call rests on the fitted dose curve; in most records, active means well fitted curve in the direction sought with a large enough effect in the repeat runs; inconclusive means weak or mixed curves; inactive means no such curve, though single readings can be large; an effect the other way counts as inactive or inconclusive.

The nature of experiment [1]: qHTS assay for small molecules that induce genotoxicity in human embryonic kidney cells expressing luciferase-tagged ATAD5 (AID 651632). Further: nearly all actives have a fitted effect of over 15% in size. A digest of the protocol: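 Luminescence read-out: after 16 hr compound exposure at 37C, ATAD5-luciferase HEK293T cells received Amplite, 30 min RT, then CCD imaging. A rise in signal marks genotoxic stress.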
A general note: In qHTS, concentration-response curves come from the screen itself.

A short description of experiment [2]: qHTS assay for small molecule agonists of the p53 signaling pathway - cell viability (AID 651633; calls by dose curve;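 further: p53RE-bla HCT reporter cells with a stable beta-lactamase p53 reporter; series mostly up to about 83 µM; nearly all actives have a fitted effect of over 30% in size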). The method in brief: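 p53RE-bla cells, seeded at 4,000 per well and rested 5 h at 37 C/5% CO2, received compounds in DMSO for 16 h at 37 C. CellTiter-Glo was then added, and luminescence was read after 30 min at room temperature to gauge cytotoxicity.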
Experiment [3] is described as follows: qHTS assay for small molecules that induce genotoxicity in human embryonic kidney cells expressing luciferase-tagged ATAD5 - cell viability (AID 651634; calls by dose curve; further: nearly all actives have a fitted effect of over 25% in size). A digest of the protocol: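 HEK293T ATAD5-luc cells, 2,000/well; compound 15.5 hr, 37C/5% CO2; CellTiter-Fluor 30 min, 37C; fluorescence read.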
The nature of experiment [4]: qHTS assay for small molecule disruptors of the mitochondrial membrane potential - cell viability (AID 720634; calls by dose curve;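 further: human HepG2 liver cancer cells; series mostly up to about 83 µM; nearly all actives have a fitted effect of over 20% in size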). A digest of the protocol: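 Luminescence from CellTiter-Glo (ATP content) gave viability in HepG2 cells, read in the same wells as the MMP dye assay after 1 hr compound exposure at 37 C.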
A short description of experiment [5]: qHTS assay for small molecule disruptors of the mitochondrial membrane potential (AID 720635). Further: potency means the concentration at half of the fitted maximal effect. The method in brief:
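HepG2 cells (2,000/well) attached overnight at 37C, then took compound for 1 hr at 37C, 5% CO2. Mito-MPS dye was added for 30 min; fluorescence was read at 490/535 nm (monomers) and 540/590 nm (aggregates).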

The nature of experiment [6]: qHTS assay to test for compound auto fluorescence at 590 nm (red) in HepG2 cells (AID 720674). A digest of the protocol:
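Rose Bengal sodium served as the red fluorophore standard. HepG2 monolayers (overnight attachment, MEM with 10% FBS) were exposed to test compounds for 1 hr at 37 C and read at Ex 540/Em 590 nm.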

A short description of experiment [7]: qHTS assay to test for compound auto fluorescence at 535 nm (green) in HepG2 cells (AID 720675).
Experiment [8] in a line: qHTS assay to test for compound auto fluorescence at 460 nm (blue) in HEK293 cells (AID 720678). A digest of the protocol:
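Blue read-out at excitation 405 nm and emission 460 nm follows overnight compound exposure of HEK293 cells at 37C in 5% CO2. Activity is given as auto fluorescence equivalency to triamterene.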

The nature of experiment [9]: qHTS assay to test for compound auto fluorescence at 590 nm (red) in HEK293 cells (AID 720679). A digest of the protocol:
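Red channel, Ex/Em 540/590nm; signal expressed as equivalency to Rose Bengal sodium. HEK293, 2,000 cells/well, 10% dialyzed FBS; 23 nL compound pinned after 4-5 hr attachment; overnight 37C/5% CO2 before reading.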

A short description of experiment [10]: qHTS assay to test for compound auto fluorescence at 535 nm (green) in HEK293 cells (AID 720680).
The nature of experiment [11]: qHTS assay to test for compound auto fluorescence at 535 nm (green) in HEK293 cell free culture (AID 720682). The method in brief: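 Fluorescein serves as the green reference fluorophore; each compound's intrinsic emission at 535 nm (excitation 485 nm) is reported as an equivalent amount of that dye, measured in serum-containing DMEM without cells.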
Experiment [12] can be described thus: qHTS assay to test for compound auto fluorescence at 590 nm (red) in HEK293 cell free culture (AID 720683). The method in brief: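 Tox21 10K library compounds were pinned into cell-free DMEM with 10% FBS and fluorescence was read at excitation 540 nm. Activity is expressed as Rose Bengal sodium equivalency.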
Experiment [13] in a line: qHTS assay to test for compound auto fluorescence at 590 nm (red) in HepG2 cell free culture (AID 720684). A digest of the protocol: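 Ex 540 / Em 590 nm read of compound in cell-free MEM (10% FBS). Rose Bengal sodium reference.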
The nature of experiment [14]: qHTS assay to test for compound auto fluorescence at 460 nm (blue) in HepG2 cell free culture (AID 720685). The method in brief:
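Cell-free plates of MEM plus 10% FBS received 23 nL compound or DMSO vehicle; blue-channel (405/460 nm) intensity scored against triamterene as reference fluorophore.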

Experiment [15] is described as follows: qHTS assay to test for compound auto fluorescence at 535 nm (green) in HepG2 cell free culture (AID 720686).
The nature of experiment [16]: qHTS assay to test for compound auto fluorescence at 460 nm (blue) in HepG2 cells (AID 720687). The method in brief:
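Cells (2,000/well in MEM with 10% FBS) attached overnight at 37 C, then were exposed to compound or DMSO for 1 hr at 37 C, 5% CO2. Fluorescence read at Ex/Em 405/460 nm, expressed as triamterene-equivalent signal.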

Experiment [17] has as its target Glucocorticoid receptor (Homo sapiens) (UniProt P04150). Briefly: qHTS assay to identify small molecule agonists of the glucocorticoid receptor (GR) signaling pathway (AID 720691; active means well fitted activation curve with a large enough effect in the signal ratio in the repeat runs, not every such curve was filed as active; the % refers to the signal ratio). A digest of the protocol:
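HeLa GR-bla reporter line; cells pre-incubated 4 h, compound in DMSO 18 h at 37 C; LiveBLAzer B/G FRET substrate 2 h RT; fluorescence intensity read-out.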

A short description of experiment [18]: qHTS assay for small molecule agonists of the p53 signaling pathway (AID 651631; calls by dose curve; further: nearly all actives have a fitted effect of over 15% in size). A digest of the protocol: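 Read-out is beta-lactamase FRET fluorescence measured 2 h after substrate addition at room temperature, in HCT-116 cells with a p53 response element-driven reporter exposed to compounds for 16 h at 37 °C.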
The nature of experiment [19]: qHTS assay to test for compound auto fluorescence at 460 nm (blue) in HEK293 cell free culture (AID 720681). A digest of the protocol:
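Test compounds were pinned into cell-free culture medium (DMEM with 10% FBS) and fluorescence was read directly at Ex/Em 405/460 nm. Signals were expressed as fluorescence equivalents of triamterene, with DMSO vehicle as control.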

Experiment [20] addresses Glucocorticoid receptor (Homo sapiens) (UniProt P04150). As to the kind of experiment: qHTS assay to identify small molecule antagonists of the glucocorticoid receptor (GR) signaling pathway (AID 720692; active means well fitted inhibition curve with a large enough effect in the signal ratio in the repeat runs, not every such curve was filed as active; the % refers to the signal ratio). The method in brief: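 Read-out: beta-lactamase FRET substrate fluorescence, 2 h at room temperature, in HeLa cells stably carrying a GRE-driven bla reporter. Compounds were co-incubated with 5 nM dexamethasone agonist (final) for 18 h at 37 C.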
On the % scale 0 is the no-effect control and ±100 the full control effect.

Chain of Glucocorticoid receptor (Homo sapiens) (P04150 whole entry, looked up): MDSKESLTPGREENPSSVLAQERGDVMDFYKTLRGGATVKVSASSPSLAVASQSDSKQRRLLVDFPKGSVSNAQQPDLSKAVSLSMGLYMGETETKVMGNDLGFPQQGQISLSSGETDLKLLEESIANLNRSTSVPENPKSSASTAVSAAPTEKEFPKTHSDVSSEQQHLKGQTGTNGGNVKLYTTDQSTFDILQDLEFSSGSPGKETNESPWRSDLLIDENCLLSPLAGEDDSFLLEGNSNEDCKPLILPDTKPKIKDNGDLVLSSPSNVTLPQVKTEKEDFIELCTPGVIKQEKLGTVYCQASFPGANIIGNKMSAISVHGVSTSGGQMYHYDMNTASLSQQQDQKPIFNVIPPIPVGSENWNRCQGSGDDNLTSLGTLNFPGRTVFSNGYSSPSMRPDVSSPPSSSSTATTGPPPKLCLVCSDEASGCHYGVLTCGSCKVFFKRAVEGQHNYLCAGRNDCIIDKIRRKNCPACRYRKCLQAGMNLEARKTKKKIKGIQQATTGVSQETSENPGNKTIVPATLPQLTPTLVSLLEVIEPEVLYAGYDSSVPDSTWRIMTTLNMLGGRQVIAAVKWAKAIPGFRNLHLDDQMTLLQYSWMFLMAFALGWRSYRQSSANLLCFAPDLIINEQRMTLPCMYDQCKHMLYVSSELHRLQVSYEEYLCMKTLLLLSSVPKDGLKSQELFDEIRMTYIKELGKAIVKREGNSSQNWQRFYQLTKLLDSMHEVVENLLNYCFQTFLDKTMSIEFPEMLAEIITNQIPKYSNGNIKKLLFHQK

As for `Nc1cccc(S(=O)(=O)O)c1`, the Potency entry in [1], in [2], in experiment [3], in experiment [4] and in [17] was “inactive” throughout. In experiment [5], the Potency is 0.0972 µM (active). Further, the result in [6], in experiment [7], in experiment [8], in experiment [9], in [10] and in experiment [11] was inactive. Besides, the compound was called inactive in [12], in experiment [13], in experiment [14], in [15] and in experiment [16].
`CC(C)CC(=O)OCc1ccccc1`: the Potency result in experiment [18], in experiment [1], in experiment [5], in [17] and in experiment [20] was “inactive” throughout. Also, the outcome in experiment [6], in experiment [7], in experiment [8], in experiment [9], in [10] and in experiment [19] was inactive. In addition, the call in experiment [11], in experiment [12], in experiment [13], in [14], in [15] and in experiment [16] was inactive.
Regarding `Cc1ccsc1C(=CCCN1CCC[C@@H](C(=O)O)C1)c1sccc1C`, the Potency result in experiment [18], in experiment [1], in experiment [3] and in [4] was “inactive” each time. The compound was called inactive in experiment [6], in experiment [7], in experiment [9], in experiment [10], in [11] and in experiment [13]. The result in experiment [14], in [15] and in [16] was inactive.
For the compound `O=C(O)c1cccc(Cl)c1Cl`, the Potency entry in experiment [18], in [1], in experiment [3], in [4], in experiment [5] and in [17] was “inactive” in each case. Also, the Potency entry in experiment [20] was “inactive”. Besides, the compound was called inactive in [6], in experiment [7], in [8], in experiment [10], in experiment [19] and in [11]. Besides, the outcome in [13], in experiment [14], in experiment [15] and in experiment [16] was inactive.
On to `COC(=O)c1ccc2cc(C(=O)OC)ccc2c1`, for which the Potency entry in experiment [18], in experiment [1], in [3], in experiment [4], in [17] and in experiment [20] was “inactive” throughout. In experiment [6], the fluorescence, relative to Rose Bengal was 0.064% [at 18.6 µM]. Besides, the fluorescence, % of fluorescein control in experiment [7] is -0.0327% [at 18.6 µM]; in experiment [15], -0.0122% [at 18.6 µM]. Also, the fluorescence, % of triamterene in experiment [8] was -0.0093% [at 18.6 µM]. Also, the fluorescence, % of fluorescent control in [9] was 0.496% [at 18.6 µM]; in [19] it was -0.109% [at 18.6 µM]; in experiment [12], 0.0914% [at 18.6 µM]; in experiment [14], -0.114% [at 18.6 µM]; in experiment [16], 0.0678% [at 18.6 µM]. The activity change in experiment [11] was -0.0115% [at 18.6 µM]. The fluorescence, % of Rose Bengal in experiment [13] was 0.0402% [at 18.6 µM].
As for `COc1cc(C)ccc1C(C)C`, the Potency result in experiment [18], in experiment [1], in experiment [2] and in [5] was “inactive” in each case. The result in experiment [7], in experiment [8], in [9], in [10], in experiment [19] and in experiment [11] was inactive. For the same compound, the call in [12], in [13], in experiment [14], in experiment [15] and in experiment [16] was inactive.
For the compound `CN(C)CCOc1ccccc1Cc1ccccc1`, the Potency result in experiment [1], in experiment [2], in experiment [3] and in experiment [4] was “inactive” in each case. Further, the Potency in experiment [5] was 2.66 µM (active). Also, the result in experiment [6], in experiment [7], in experiment [8], in experiment [9], in experiment [10] and in experiment [19] was inactive. The result in experiment [11], in experiment [13], in experiment [14], in experiment [15] and in [16] was inactive.
With `OCCN(CCO)CCN(CCO)CCO`, the Potency entry in experiment [18], in [1], in experiment [3], in experiment [4], in experiment [5] and in experiment [17] was “inactive” throughout. In addition, the Potency result in experiment [20] was “inactive”. Besides, the call in experiment [6], in [7], in experiment [8], in [10], in experiment [19] and in experiment [11] was inactive. Also, the compound was called inactive in experiment [12], in experiment [14] and in experiment [15].

The values above are taken from PubChem BioAssay (Tox21).
